Screening data (PubChem)
A selection: hits, their analogues and other compounds. The true share with any hit is near 3.3%.
HCV inh = qHTS Assay for Inhibitors of Hepatitis C Virus (HCV); Huh7.5.1 HCVcc-Cre infection, luciferase reporter, 44 h; Potency, µM (highest dose often 41.8 µM), inactives show at the highest dose activity change, negative = inhibition, hits mostly inhibitors; 340,000 tested, 3.4% active; AID 651820, 2012; active means well fitted inhibition curve with a large enough effect; inconclusive means small, poorly fitted or top-dose-only effect, or another doubt; inactive means no such curve, though single readings can be large or run the other way
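After 44 h co-culture of compound, cells and HCVcc-Cre (~0.5 moi), substrate is added for 15 min at room temperature and luciferase measured over 15 sec. Cells were seeded at 1,000/well and pre-cultured 4 h.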
VACV Venus inh = qHTS for Stage-Specific Inhibitors of Vaccinia Orthopoxvirus: Venus Reporter Primary qHTS; AID 720580, 2013; Vaccinia virus Venus reporter expression, fluorescence; 330,000 tested, 0.46% active; Potency, µM (series often up to 36.5 µM), inactives show at the top dose activity change, negative = inhibition, hits mostly inhibitors; calls by dose curve; tested in A549 cells; further: nearly all actives have a fitted effect of over 30% in size
VACV mCherry inh = qHTS for Stage-Specific Inhibitors of Vaccinia Orthopoxvirus: mCherry Reporter Primary qHTS; Vaccinia virus mCherry reporter infection, fluorescence; Potency, µM (highest dose often 36.5 µM), for the others: at the highest dose activity change, negative = inhibition, most hits filed as inhibitors; 310,000 tested, 0.63% active; AID 720579, 2013; calls by dose curve; tested in A549 cells; further: nearly all actives have a fitted effect of over 35% in size
* hit, by the source's call; [ ] = dose if it differs, or a comment. On the % scale 0 is the no-effect control and ±100 the full control effect; potency means the concentration at half of the fitted maximal effect.

For COC(=O)c1ccc(N=C2S/C(=C\c3cc(C)n(-c4cccnc4)c3C)C(=O)N2C)cc1 the results were HCV inh 3.5µM* and VACV Venus inh -18%.
Screening COC(=O)c1ccc(CN2CCOc3ccc(C(O)c4cccnc4)cc3C2)cc1 (stereo not drawn) returned VACV Venus inh -8% and VACV mCherry inh -18%.
For O=C(c1ccncc1)N1CCCC(N2CCN(c3cccc(C(F)(F)F)c3)CC2)C1 (stereo not drawn) the results were HCV inh 7%.
`Cc1ccc(-n2c(C)cc(C(=O)COC(=O)c3c(C)noc3C)c2C)cc1` gave HCV inh 0.32µM*.
`O=C(O)c1cccc(C(=O)c2cccc(C(=O)O)c2)c1` gave HCV inh 12%, VACV Venus inh -4% and VACV mCherry inh -1%.
COc1cc(C=C2CN(C)C(=O)C2=O)ccc1O was read as VACV Venus inh 0% and VACV mCherry inh inactive.
O=C(ONC1=NCCCCC1)c1c(F)cccc1F was read as HCV inh inconclusive, VACV Venus inh -17% and VACV mCherry inh -27%.
For O=c1[nH]c(=O)n(Cc2ccccc2)c(O)c1/C=C1\C=Nc2ccccc21 the results were HCV inh -5%.
`Cc1cc(C)cc(CN2CCOc3ccc(CN4CCC(O)(c5cccnc5)CC4)cc3C2)c1` gave VACV Venus inh -9% and VACV mCherry inh -2%.
Screening CCOc1ccc(C(=O)NCc2cccs2)cc1 returned HCV inh -8%.
For C=CCN1C(=O)/C(=C\c2ccco2)C(C(=O)OC)=C1C the results were HCV inh inconclusive, VACV Venus inh -5% and VACV mCherry inh -25%.
For O=C(NCCCN1CCN(c2ccccc2)CC1)c1cc2c(s1)-c1ccccc1OC2 the results were VACV Venus inh -24% and VACV mCherry inh inactive.
COc1ccc(-c2cc(C)no2)cc1S(=O)(=O)NCc1cccs1 was read as VACV Venus inh -23% and VACV mCherry inh inconclusive.
`O=C(/C(Cl)=C/Nc1ccc(Br)cn1)C(F)(F)F` gave HCV inh 0%, VACV Venus inh -21% and VACV mCherry inh -22%.
Cc1cccc(NC(=O)c2nc[nH]c2C(=O)N[C@H](C)c2ccccc2)c1 was read as HCV inh inconclusive, VACV Venus inh inconclusive and VACV mCherry inh 28µM*.
`COC(=O)c1sc(NC(=O)c2cc(-c3ccccc3)nc3ccccc23)c(C#N)c1C` gave HCV inh 11µM*, VACV Venus inh inconclusive and VACV mCherry inh 16µM*.
For COCCCNC(=O)c1ccc2c(c1)N(Cc1ccccc1)C(=O)c1ccccc1S2 the results were VACV Venus inh -5% and VACV mCherry inh -10%.
Screening CCN(C(=O)Cn1nnc(-c2ccccc2)n1)C1CCS(=O)(=O)C1 (stereo not drawn) returned HCV inh 36%, VACV Venus inh 1% and VACV mCherry inh -13%.
Cc1ccc(S(=O)(=O)NCCNC(=O)c2ccc(C)nc2)cc1 was read as HCV inh 20%, VACV Venus inh -8% and VACV mCherry inh -16%.
Screening c1cnc(N2CCN(Cc3c[nH]c4ccccc34)CC2)nc1 returned HCV inh -6% and VACV Venus inh 13µM*.
Screening COc1cccc(NC(=O)CN(C)C(=O)c2cccc(S(=O)(=O)N3CCN(c4ccc(F)cc4)CC3)c2)c1 returned HCV inh inconclusive, VACV Venus inh inconclusive and VACV mCherry inh -20%.
Cc1cccc(CS(=O)(=O)Cc2ccc(C(=O)NCc3ccccc3)o2)c1 was read as HCV inh inconclusive, VACV Venus inh -8% and VACV mCherry inh inactive.
O=C(COC(=O)C1CC2CCCC(C1)C2=O)NC1CCCCC1 (stereo not drawn) was read as HCV inh 1%.
Screening Cc1nn(C)cc1C1C(C#N)=C(N)N(c2ccc(F)c([N+](=O)[O-])c2)C2=C1C(=O)CCC2 (stereo not drawn) returned HCV inh 13%, VACV Venus inh inconclusive and VACV mCherry inh 10µM*.
Screening COc1ccc(C2c3[nH]c4ccccc4c3C[C@H]3C(=O)N(c4ccccc4C(=O)N4CCC[C@@H]4C(=O)O)C(=O)N23)cc1 (stereo partly drawn) returned HCV inh 12%, VACV Venus inh 13% and VACV mCherry inh 2%.
For CCCCCOc1ccc(C(=O)C(c2ccccc2)N2CCOCC2)cc1 (stereo not drawn) the results were HCV inh 0%, VACV Venus inh -20% and VACV mCherry inh -26%.
For CCOc1ccccc1NC(=O)c1ccc(NC(=O)C2CCCO2)cc1 (stereo not drawn) the results were HCV inh 11µM*, VACV Venus inh 6% and VACV mCherry inh -4%.
For COc1ccc(N/C=C/C(=O)c2ccccc2)cc1 the results were HCV inh -7%.
`Oc1cc(-c2nc3ccccc3s2)cc2c1OCCN(Cc1cccn1-c1ccccn1)C2` gave VACV Venus inh -15% and VACV mCherry inh -15%.
`Cc1cnc(C)c(-c2cc(F)cc3c2OC(CNC(=O)c2cc(Cl)ccc2F)C3)n1` (stereo not drawn) gave VACV Venus inh -8% and VACV mCherry inh -8%.
COc1ccc(NS(=O)(=O)c2cccc(NC(=O)NCCCl)c2)cc1 was read as HCV inh 7.9µM*, VACV Venus inh 4% and VACV mCherry inh 0%.
`O=Nc1c(-c2c(O)[nH]c3cc(Br)ccc23)[nH]c2ccccc12` gave HCV inh 5.6µM*, VACV Venus inh -8% and VACV mCherry inh inconclusive.
`Nc1nc(SCc2ccccc2)c2ncn(CCO)c2n1` gave HCV inh 18%, VACV Venus inh -18% and VACV mCherry inh -13%.
CN(C)CCNC(=O)C(=O)Nc1ccc2c(c1)N(S(=O)(=O)c1cccs1)CCC2 was read as HCV inh inconclusive, VACV Venus inh -29% and VACV mCherry inh inactive.
Screening Cc1ccc(C)c(S(=O)(=O)c2nnn3c2nc(NC(C)C)c2sccc23)c1 returned VACV Venus inh inconclusive and VACV mCherry inh -21%.
For CCN1CCN(CC(=O)Nc2sc3c(c2C#N)CCC(C)C3)CC1 (stereo not drawn) the results were HCV inh 35µM*, VACV Venus inh -17% and VACV mCherry inh -3%.
`Cc1ccc(S(=O)(=O)N(C)C)cc1NC(=O)c1cncc(Br)c1` gave HCV inh inconclusive, VACV Venus inh 8.9µM* and VACV mCherry inh 6.3µM*.
Screening CSc1ccccc1NC(=O)CSc1nnc(COc2ccccc2)o1 returned HCV inh -8%, VACV Venus inh -18% and VACV mCherry inh -7%.
`Cc1c(-c2ccccc2)cnc2c(C)cccc12` gave HCV inh 11µM*.
CC12CCC(=O)N1C(C(=O)Nc1cc(C(F)(F)F)ccc1N1CCCCC1)CS2 (stereo not drawn) was read as HCV inh 3.5µM*, VACV Venus inh inconclusive and VACV mCherry inh -11%.
Screening O=C(Cn1c(-c2ccccc2)c[n+]2ccsc12)c1ccccc1 returned HCV inh -1%, VACV Venus inh -27% and VACV mCherry inh inactive.
Screening CCn1cc(C2=NC(c3ccccc3)CO2)c2ccccc21 (stereo not drawn) returned HCV inh inconclusive, VACV Venus inh -12% and VACV mCherry inh 5%.
For CC1CCCCC1NC(=O)CCNS(=O)(=O)c1ccc(Cl)cc1 (stereo not drawn) the results were HCV inh 5%, VACV Venus inh -5% and VACV mCherry inh inactive.
